# Source: PubChem BioAssay (several laboratories)
# M1 antag: antagonists of rat M1 muscarinic receptor; Muscarinic acetylcholine receptor M1 (Rattus norvegicus), P08482; CHO-M1 cells, Fluo-4 calcium, ACh EC80 antagonist mode; hits give low values; actives 3.4% (n = 64,000); B-score at 10 µM; AID 628, 2007;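 active = calcium fluorescence response, raw or row-and-column corrected B-score, differing from the plate sample mean either way at a set confidence level, mostly lower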
# Target sequence (P08482 whole entry, looked up): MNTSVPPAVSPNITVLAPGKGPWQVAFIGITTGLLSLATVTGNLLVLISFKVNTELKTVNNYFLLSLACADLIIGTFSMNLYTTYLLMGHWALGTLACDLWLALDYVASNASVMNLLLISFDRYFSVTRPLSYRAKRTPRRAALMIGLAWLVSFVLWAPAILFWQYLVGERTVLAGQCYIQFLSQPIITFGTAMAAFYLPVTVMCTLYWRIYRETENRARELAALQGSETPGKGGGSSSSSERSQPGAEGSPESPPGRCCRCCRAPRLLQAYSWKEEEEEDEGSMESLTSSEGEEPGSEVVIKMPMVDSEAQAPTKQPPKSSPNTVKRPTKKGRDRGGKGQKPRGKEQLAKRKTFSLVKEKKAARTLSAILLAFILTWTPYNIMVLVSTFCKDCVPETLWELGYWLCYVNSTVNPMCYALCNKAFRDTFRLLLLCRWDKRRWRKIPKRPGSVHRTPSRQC
# D1 mod: D1 CRE-luciferase signal change, two-sided – cell-based, HEK293 D1, dopamine EC30, D1 allosteric modulator project, primary screen. actives 5.9% (n = 58,000). B-score at 10 µM. AID 641, 2007. D(1A) dopamine receptor (Homo sapiens), P21728. dopamine EC30 potentiation; actives deviate in either direction;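 active = luminescence count or its row- and column-corrected plate score outside the 99.7% band of the plate's sample wells, on either side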
# mHtt clearance: clearance of mutant huntingtin inclusions, primary screen, imaging, HeLa Exon1htt(103Q)mCFP, confocal imaging; actives 0.42% (n = 47,000); inhibition, % at 1.5 µM; aggregate imaging; zero = plate's median compound well;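 active = inhibition of aggregate fluorescence above about 70%, also judged a hit by eye on the cell image, limit read from the data, passing the limit was not always enough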;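 also: cells exposed to compound for three days before fixation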
# WNV NS2B-NS3 inh: inhibitors of WNV NS2B-NS3 protease, primary screen, biochemical, fluorogenic substrate. Genome polyprotein (West Nile virus), P06935. fluorogenic substrate Ex360/Em465; hits give low values. z-score (test concentration not listed). actives 0.18% (n = 65,000); in the data active = z-score below about -3
# M1 ag: M1 muscarinic receptor agonists, primary screen, CHO-M1 cells, Fluo-4 calcium, agonist mode; Fluo-4 calcium fluorescence; hits give high values; B-score at 10 µM; actives 3% (n = 64,000); AID 626, 2007;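 active = fluorescence rise, raw or as B-score row- and column-corrected plate score, outside the 99.7% band of its plate's samples, either direction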
# * marks the source's active call; other numbers are inactive results; x = no result given. Rows were chosen to be rich in hits. Some 8.9% of all compounds tested hit in one or more screens of this group.
SMILES,M1 antag,D1 mod,mHtt clearance,WNV NS2B-NS3 inh,M1 ag
Cc1nn2c(c1-c1ccccc1)NC1=C(C(=O)CCC1)C2c1cccnc1 (stereo not given),0.26,-0.26,x,1.9,-0.88
O=C(/C=C\Nc1ccc2c(c1)OCO2)c1ccccn1,0.98,-8*,-49,-1.1,0.7
CCOC(=O)C1CCN(C(=O)CCCCn2c(=O)[nH]c3ccccc3c2=O)CC1,0.56,0.25,x,0.28,0.58
COc1ccc(-c2nnc3ccc(SC)nn23)cc1,-0.32,0.07,11,-2.1,1.3
COC(=O)c1ccccc1NC(=O)C1CC=CCC1C(=O)O (stereo not given),0.65,0.6,x,-0.66,-0.15
COc1ccc(N2CCN(C(=O)c3cn(C)c(=O)c4c3c3ccccc3n4C)CC2)cc1,0.045,1.4,23,-3.8*,-0.72
C=CCOC(=O)C1=C(C)NC(=O)NC1c1ccc(OC(=O)c2ccco2)c(OC)c1 (stereo not given),-0.29,-5.4*,-43,0.79,0.48
O=c1nccc(NCc2ccco2)[nH]1,0.1,-3*,x,-0.92,0.001
COC(=O)c1sc(NC(C)=O)c(C(=O)OC)c1C,-0.089,x,-96,-1.1,-0.61
CCOC(=O)N1CCN(C(c2cccc(OC)c2)c2sc3nc(C)nn3c2O)CC1 (stereo not given),-0.29,-6.8*,x,0.46,0.91
COc1ccc(C2C3=C(CCCC3=O)Nc3nc(-c4cc(OC)c(OC)c(OC)c4)nn32)cc1OC (stereo not given),-1.5,-3*,x,1.8,1.5
CCOc1ccc(NC(=O)c2oc3ccccc3c2NC(=O)C(C)C)cc1,0.0028,-1.1,x,1,-0.31
COc1cccc(-c2nc(N3CCC(C)CC3)c3ccccc3n2)c1O,2.2*,x,x,0.22,-0.62
Cc1ccc2nc3ccc(N4CCCCCCC4)nn3c(=O)c2c1,x,x,10,x,x
COc1ccc(C(=O)Nc2ccc(C)cn2)c(OC)c1,0.64,-9.5*,-54,0.16,-0.073
COc1ccc2c(c1)sc1nc(-c3ccccc3)cn12,-0.69,-7.3*,x,0.74,0.011
CCN(CC)S(=O)(=O)c1ccc(Cl)c(C(=O)NC)c1,-0.59,-5.2*,36,-0.98,0.21
COc1ccc(OC)c(S(=O)(=O)N2CCC(C(=O)N3CCN(Cc4ccccc4)CC3)CC2)c1,-0.12,-5.1*,-12,2.4,-0.036
CCn1ncc(C2=NOC(C(=O)Nc3cc(OC)c(Cl)cc3OC)C2)c1C (stereo not given),0.61,0.15,x,-0.0087,0.69
O=C(O)CCSc1nc2ccccc2s1,0.97,-6.5*,x,-0.15,1.4
Cc1cc(NC(=O)CSc2nc3c(c(=O)n2Cc2ccccc2)SC(C)C3)no1 (stereo not given),0.025,5.5*,x,0.52,1.1
COc1cc(NC(=O)CSc2nccc(C)n2)c(C(=O)O)cc1OC,1.2*,-0.76,-10,-1.7,-0.6
C=CCn1cnc2c(c1=O)c1nc3ccccc3nc1n2/N=C/c1cccc(OC)c1OC,-1.4,0.18,x,-0.42,4.8*
COc1ccc(CNC(=O)C2CCCN(c3nc4ccccc4o3)C2)c(OC)c1 (stereo not given),0.099,0.43,16,0.02,-0.079
Nc1nc2ccc(Oc3ccccc3)cc2s1,-0.026,-4.5*,x,1.8,2.1
SMILES,M1 antag,D1 mod,mHtt clearance,WNV NS2B-NS3 inh,M1 ag
COc1ccccc1C(=O)NCC1CCN(c2ccc(S(=O)(=O)N3CCOCC3)cc2)CC1,x,x,-94,x,x
CCOC(=O)c1c(NC(=O)CSc2nnc(-c3ccco3)o2)sc(C(C)=O)c1C,-0.061,2.9,-25,0.36,0.44
CCC(=O)Nc1ccc(-c2nn3c(C)nnc3s2)cc1C,-0.25,-0.62,10,1.6,-0.063
CCCC(=O)Nc1cc(-c2cn3cccnc3n2)ccc1OC,0.074,-3.4*,x,-0.15,-0.19
COc1ccc(N2CCN(CCNC(=O)CCCn3c(=O)[nH]c4cc(Cl)ccc4c3=O)CC2)cc1,-0.0066,-2,x,-0.59,-0.31
CCOC(=O)c1cc(NC(=O)c2ccc(Cl)cc2)c(=O)n2c1oc1ccc(Cl)cc12,x,x,7,x,x
O=c1oc2c(CN3CCCCCC3)c(O)ccc2cc1-c1nc2ccccc2[nH]1,-17*,0.12,x,2.7,248*
Cc1ccnc(NC(=O)CCCOc2cc(=O)n(C)c3ccccc23)c1,-0.67,-3.3*,-71,2.2,-0.2
Cc1cccc(N2CCN(C(=O)C3CCCN(S(=O)(=O)c4cccc5cccnc45)C3)CC2)c1C (stereo not given),-0.71,-1.7,x,-0.54,4.6*
COc1ccc(NS(=O)(=O)c2cc(OC)ccc2NC(=O)c2cc(C)oc2C)cc1,-0.028,-0.19,x,0.26,-0.61
CCN(CC)S(=O)(=O)c1ccc(Cl)c(OC)c1,x,x,-7,x,x
CC(C)(C)C(=O)N=C1SC2CS(=O)(=O)CC2N1c1ccc2c(c1)OCO2 (stereo not given),-0.01,-0.42,x,-0.04,-0.0058
CCn1c(CNC(=O)c2cccs2)nnc1SCC(=O)Nc1ccc(Cl)cc1,x,x,38,x,x
O=c1[nH]c(Nc2nc3ccccc3o2)nc2c1CCCC2,0.24,-6.4*,x,2.3,0.096
COc1ccc(Cc2nc(-c3ccc(-n4cccc4)cc3)no2)cc1,-1.1,0.23,x,-0.71,-1.1
COc1cccc(NC(=O)CSc2nnc(-c3cc(-c4ccccn4)nc4ccccc34)o2)c1,-0.17,-0.48,-29,-0.53,-0.48
Cc1cccc(OCC(=O)Nc2cc(C)ccc2O)c1,0.002,x,85*,0.52,0.12
CN(CCO)c1ncnc2nc[nH]c12,0.72*,x,37,-0.56,0.82
CC12C(=O)N(CCC(=O)O)C(=O)C1C1C=CC2C1 (stereo not given),0.025,-0.5,x,-0.25,0.00019
O=C(Nc1nnc(-c2ccccc2Cl)o1)c1cccnc1,-0.038,-1.1,40,-0.63,-0.31
COC(=O)C1=C(N)Oc2cc(C)n(CCN3CCOCC3)c(=O)c2C1c1cccnc1 (stereo not given),-0.64,x,-13,1.4,-1
COCCn1c(=O)[nH]c2cc(C(=O)NCCN3CCN(c4cccc(Cl)c4)CC3)ccc2c1=O,-0.063,-3.5*,x,x,2.7
Cc1ccc(C(=O)Cn2nnc3ccccc32)cc1,x,x,-25,x,x
O=C(NCc1ccc(F)cc1)C1CC(=O)N(CCc2ccccc2)C1 (stereo not given),0.93,-0.21,48,-1.1,-0.098
CCOC(=O)c1c(NC(=O)c2cc(C3CC3)on2)sc2c1CCCC2,0.74,0.52,x,0.04,-0.036
CN(C)S(=O)(=O)c1ccc(S(=O)(=O)NC2CCOC(C)(C)C2)cc1 (stereo not given),x,x,10,x,x
Cc1nn(-c2ccccc2)c2sc(C(=O)OCN3C(=O)c4ccccc4C3=O)cc12,0.25,5.3*,x,-0.63,4.8
Cc1ccc(C2CC(C(F)(F)F)n3ncc(C(N)=O)c3N2)cc1 (stereo not given),0.69,x,-2,-0.1,0.52
Cn1c(=O)oc2cc(S(=O)(=O)NCCN3CCN(c4ccccc4F)CC3)ccc21,0.13,-5.9*,24,0.36,-0.77
